Most compounds without a hit are left out; they make up all but 17% or so of the library.
HT1080 IDH1KD tx – toxicity to HT-1080 IDH1 knockdown cells (counter line) | HT-1080 IDH1 knockdown viability, ATP luminescence, 48 h | Potency, µM (highest dose often 46.1 µM), inactives show at the top dose activity, negative = toxicity, usual class: cytotoxic | 2% of 360,000 active | AID 686971;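 also: 0% = DMSO wells and -100% = cell-free medium wells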
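Cytotoxicity counter-line: IDH1KD HT-1080, 48 h, CellTiter-Glo. Curves classed by r2, magnitude and activity.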
HepG2 tox – kills HepG2 cells in TGF-b inhibitor counter-screen. 0.76% of 410,000 active. Potency, µM (series often up to 46.1 µM), for the others: top-dose activity change, negative = cytotoxicity, actives largely listed as cytotoxic. HepG2 CAGA-GFP viability, ATP luminescence, 18 h
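HepG2 CAGA-GFP cells (1000/well, DMEM with 1% FBS) received compound, then TGF-beta at 500 pg/mL final, and were incubated 18 hours at 37 degrees C. Viability was read by CellTiter-Glo luminescence. Media-only wells were set as complete cell-killing and DMSO as no toxicity.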
HT1080-NT tox – kills 2HG-producing HT-1080-NT fibrosarcoma cells; HT-1080-NT fibrosarcoma viability, CellTiter-Glo ATP luminescence, 48 h; Potency, µM (top dose mostly 46.1 µM), for inactives: top-dose activity, negative = less viability, actives largely listed as cytotoxic; 1.6% of 360,000 active; AID 686970;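 also: NT is the 2HG producing partner of a matched IDH1 knockdown line; 0% = DMSO-treated cells and -100% = media-only wells without cells; nearly all actives have a fitted effect of over 55% in size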
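Fibrosarcoma NT cells, 750 per well in 5% FBS RPMI, were exposed to compound for 48 hours. Viability: CellTiter-Glo luminescence.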
DT40 TDP1 no CPT – qHTS for Inhibitors of human tyrosyl-DNA phosphodiesterase 1 (TDP1): qHTS in cells in absence of CPT | DT40 Tdp1-/- hTDP1 cells, no CPT, ATP luminescence, 48 h | Potency, µM (doses to about 46.2 µM), without a hit: at the top dose activity change, negative = growth inhibition, actives largely listed as inhibitors | 15% of 420,000 active | AID 686978, 2013; also: % is scaled to controls: 0 for no effect and ±100 for the full control effect; nearly all actives have a fitted effect of over 55% in size
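Luminescent ATP content (CellTiter-Glo) served as the growth readout. Knockout chicken DT40 cells expressing human TDP1 were exposed to compounds without camptothecin for a minimum 48 hr at 37 °C.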
TGFb SMAD3 inh – TGF-b pathway inhibition; HepG2 CAGA-GFP TGF-b/SMAD3 reporter, GFP fluorescence, 18 h; TGF-beta stimulated, 500 pg/mL final; Potency, µM (highest dose often 46.1 µM), for inactives: top-dose activity, negative = inhibition, usual class: inhibitors; 1.2% of 410,000 active; AID 588855; also: % is scaled to controls: 0 for no effect and ±100 for the full control effect; nearly all actives have a fitted effect of over 65% in size
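TGF-beta reporter screen: HEPG2 CAGA-GFP, 1% FBS, 500 pg/mL TGF-beta final, 18 h; per-cell GFP summed per well; curves fitted and categorized by class.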
TDP1 cell CPT – growth inhibition of DT40 Tdp1-/-;hTDP1 cells with camptothecin (screen for TDP1 inhibitors); chicken DT40 Tdp1-/-;hTDP1 cells + 20 nM CPT, ATP luminescence, 48 h; Potency, µM (titrated, usually from 46.2 µM), for inactives: top-dose activity change, negative = growth inhibition, actives largely listed as inhibitors; 12% of 420,000 active; also: % is scaled to controls: 0 for no effect and ±100 for the full control effect; nearly all actives have a fitted effect of over 55% in size
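Cell growth measured by CellTiter-Glo luminescence after a minimum 48 h, 37 C compound exposure with 20 nM CPT in Tdp1-knockout DT40 cells stably expressing hTDP1, seeded 400/well; qHTS titration format.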
Active calls of the source: *; ? = inconclusive; . = no result given; [ ] = dose if it differs, or a comment. Calls follow the shape of the dose curve; as a rule, active = well fitted curve in the direction sought with a large enough effect; inconclusive = small, poorly fitted or top-dose-only effect, or another doubt; inactive = no such curve, though single readings can be large; an effect the other way counts as inactive or inconclusive. Potency is read from the fitted curve at half-maximal effect.

SMILES | HT1080 IDH1KD tx | HepG2 tox | HT1080-NT tox | DT40 TDP1 no CPT | TGFb SMAD3 inh | TDP1 cell CPT
COc1cc(C(=O)COC(=O)C2CCN(c3ccc(C(F)(F)F)cn3)CC2)ccc1OC(F)F | -2% | -3% | 0% | -27% | ? | -27%
O=c1[nH]c(-c2ccc(F)cc2)nc2c1sc(=S)n2-c1ccccc1 | -2% | -14% | -1% | 6.5µM* | 0% | ?
Cc1ccc(Cl)cc1NC(=O)C(C)n1nc(-c2ccccc2)ccc1=O (stereo not drawn) | . | -19% | . | -20% | -20% | ?
CCCCc1nnc(NC(=O)c2oc3ccccc3c2C)s1 | 14% | 6% | 17% | -13% | -3% | 0%
O=C(CCNS(=O)(=O)c1ccc2nsnc2c1)N1CCN(c2ccncc2)CC1 | 2% | -13% | -2% | 16µM* | 8% | ?
O=C(Nc1ccccc1)C1=C[C@@H](C2CCCCC2)C[C@@H](OCc2ccc(CO)cc2)O1 | -22% | -17% | -18% | 23µM* | -10% | 18µM*
Cc1cc(-c2ccccc2)n2ncnc2n1 | 6% | -11% | 9% | 3% | 2% | 1%
Fc1ccc(-n2cc(-c3ccccc3)c3c(NC4CCCCC4)ncnc32)cc1 | . | -10% | . | 23µM* | 0% | 21µM*
Cc1ccc(S(=O)(=O)N2CCCC2CNC(=O)C(=O)Nc2ccc(F)cc2)cc1 (stereo not drawn) | ? | -14% | -9% | 16µM* | -8% | 21µM*
CC(=O)Nc1nc(-c2ccc([N+](=O)[O-])cc2)cs1 | -6% | -20% | -13% | ? | -4% | ?
CCN1C(=O)C(CC(=O)Nc2ccc(OC)cc2)N(CCc2ccc(F)cc2)C1=S (stereo not drawn) | ? | -4% | ? | 16µM* | ? | 21µM*
COc1ccc(S(=O)(=O)NCc2ccc3c(c2)CCN3C(=O)c2ccccc2)cc1OC | . | -34% | . | ? | -4% | ?
Cc1c(C(=O)N2CCCCCC2(C)C(=O)NCC(C)C)oc2ccccc12 (stereo not drawn) | 3% | -7% | -3% | 18µM* | -1% | ?
CC(=O)c1cccc(-c2cnc3c(NC=O)cc(-c4ccc(F)cc4)cn23)c1 | ? | -29% | -29% | ? | -57% | 16µM*
Clc1ccccc1Nc1nc(NCC2CC2)nc2ccsc12 | -30% | -22% | ? | 21µM* | -7% | 21µM*
CCc1ccc(-c2cc(C)no2)cc1S(=O)(=O)Nc1cc(C)ccn1 | 0% | 2% | 0% | 7% | -3% | -24%
COc1cc(OC)cc(C(=O)N[C@H](C(=O)Nc2nc(-c3cc(OC)ccc3OC)cs2)C(C)C)c1 | -13% | 9% | -7% | ? | -12% | -3%
Cc1cc(-c2ccccc2)nc2oc(C(=O)NN)c(N)c12 | -10% | -25% | -2% | ? | ? | ?
CCC(=O)N(CC(=O)Nc1sc(C)c(C)c1C(N)=O)C1CCCCC1 | -2% | -17% | 17% | ? | -17% | ?
Cc1ccccc1NC(=O)Cn1c(=O)oc2cc(Br)ccc21 | . | -18% | . | 13µM* | -8% | ?
COc1cc(S(=O)(=O)NCCOC23CC4CC(CC(C4)C2)C3)c(OC)cc1Cl | 6% | 1% | 9% | 10µM* | ? | 15µM*
COc1ccccc1OCCOc1ccc(/C=C2/C(=N)N3OC(C)=CC3=NC2=O)cc1OC | 0% | -9% | 0% | ? | -13% | ?
CCNC(=O)CSc1nnc(-c2cccc(S(=O)(=O)N3CCOCC3)c2)o1 | -3% | -13% | 0% | -18% | 16% | 0%
COC(=O)c1ccc(CSc2nnc(NC(=O)C3CC(=O)N(c4ccc5c(c4)OCCO5)C3)s2)cc1 (stereo not drawn) | -1% | 9% | 5% | 21µM* | ? | 23µM*

Screens: PubChem BioAssay, National Center for Advancing Translational Sciences (NCATS)
